# Measurements taken from PubChem BioAssay AID1001 (Sanford-Burnham Center for Chemical Genomics, 2008).
# About 50 (0.03%) of roughly 200,000 compounds were called active. This is one part of a sample in which actives are shown more often than they occur. Results with a measured potency or affinity are listed apart. A number with no mark means an inactive call. The rule behind the calls is not given here.
# Biological target: Alkaline phosphatase, tissue-nonspecific isozyme (Homo sapiens) (UniProt P05186)
# Sequence (P05186 whole entry, looked up): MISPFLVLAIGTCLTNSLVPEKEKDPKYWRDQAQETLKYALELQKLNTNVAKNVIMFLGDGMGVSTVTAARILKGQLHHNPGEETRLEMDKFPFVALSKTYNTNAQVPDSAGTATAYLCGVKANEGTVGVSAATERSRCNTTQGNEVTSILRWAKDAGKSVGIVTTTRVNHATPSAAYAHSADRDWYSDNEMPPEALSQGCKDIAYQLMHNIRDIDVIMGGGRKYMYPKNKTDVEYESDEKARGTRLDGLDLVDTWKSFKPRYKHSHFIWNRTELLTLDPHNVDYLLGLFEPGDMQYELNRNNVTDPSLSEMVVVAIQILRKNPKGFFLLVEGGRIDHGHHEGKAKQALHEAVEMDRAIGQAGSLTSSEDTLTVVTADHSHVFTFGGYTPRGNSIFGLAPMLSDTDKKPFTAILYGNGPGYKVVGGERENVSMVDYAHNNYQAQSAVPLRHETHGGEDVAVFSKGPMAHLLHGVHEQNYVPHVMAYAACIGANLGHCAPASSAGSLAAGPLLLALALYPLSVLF
# Assay: stimulation of alkaline phosphatase TNAP activity – biochemical, luminescent, no phosphate acceptor, uHTS, primary screen (AID 1001)
# Conditions: purified TNAP, luminescent activation assay, at 20 µM, stronger effect = higher value
row,Structure (SMILES),activation fold
1,CCc1cc2c(=O)[nH]c(-c3ccccn3)nc2s1,1.8
2,COCCNC(=S)N/N=C(\C)c1ccccc1F,1
3,C/C(=N\Nc1ccc(C(=O)O)cc1)c1nc2ccccc2n1C,0.9
4,Cc1cc(N2CCCCC2)nc(NCc2ccccc2)n1,1
5,COc1ccc(NC(=O)CC2C(=O)N(Cc3cccs3)C(=S)N2C(C)C)cc1 (stereo not given),1.1
6,C=CCNC(=S)NNC(=O)C(CCC(C)C)CC(C)(C)O (stereo not given),1.1
7,Cc1ccc(S(=O)(=O)NNC(=O)C(=O)NNc2ccccn2)cc1,2.9
8,Oc1c(C(c2ccc(Cl)cc2)N2CCCC2)cc(Cl)c2cccnc12 (stereo not given),1.2
9,Cn1nc(CC(=O)NC2CCCCCC2)c2ccccc2c1=O,1.1
10,O=C(NC1CCCCC1)C1CCN(C(=O)c2ccc(-c3ccccc3)cc2)CC1,1.1
11,O=C1N(CCCN2C(=O)C3(OCCO3)c3ccccc32)c2ccccc2C12OCCO2,1
12,Cc1ccc(Nc2nc(N)nc(CN3CCN(C(=O)c4ccco4)CC3)n2)cc1Cl,1
13,CCOCCCNC(=O)CCC(=O)NNc1nc2ccccc2c2nc(-c3ccccc3)nn12,2.1
14,CC1CCN(Cc2nc(Cl)c3c4c(sc3n2)CCC4)CC1,1
15,COc1ccc(S(=O)(=O)Nc2ccccc2C)cc1,1
16,COc1ccc2nc(C)cc(SCC(=O)NNC(=O)COc3cccc4ccccc34)c2c1,2.1
17,CCOC(=O)/C(N=Nc1sc(C(=O)OCC)c(C)c1C(=O)OCC)=C(\C)O,1
18,O=C(O[C@@H]1OC2COC(=O)c3cc(O)c(O)c(O)c3-c3c(cc(O)c(O)c3O)C(=O)O[C@@H]([C@H]1O)[C@@H]2O)c1cc(O)c(O)c(O)c1,1.3
19,COc1cc(OC)cc(-c2nnc(Nc3nc4c(F)cccc4s3)o2)c1,1.2
20,O=C(OCC1O[C@@H](OC(=O)c2cc(O)c(O)c(O)c2)[C@@H](OC(=O)c2cc(O)c(O)c(O)c2)[C@@H](OC(=O)c2cc(O)c(O)c(O)c2)[C@@H]1OC(=O)c1cc(O)c(O)c(O)c1)c1cc(O)c(O)c(O)c1 (stereo not given in full),3 (active)
21,O=C(CN1CCOCC1)NCCC12CC3CC(CC(C3)C1)C2,1.2
22,CCOc1ccc(N(C(=O)c2cnsn2)C(C(=O)NC2CCCCC2)c2ccncc2)cc1 (stereo not given),1.2
23,COc1ccc(-n2cc(CNCCc3nc(C)cc(C)n3)c(-c3ccccc3Cl)n2)cc1,1

row,Structure (SMILES),activation fold
1,COC(=O)c1ccc(N=Cc2c(C(F)(F)F)[nH][nH]c2=O)cc1,0.8
2,O=C(CSc1nnc(-c2ccncc2)n1Cc1ccccc1)NCCc1ccccc1,1.2
3,C=CCN1C(=O)C2(NC(=O)c3ccccc3N2)c2ccccc21 (stereo not given),1.1
4,Cc1cccc2sc(NC(=O)CN(C)S(=O)(=O)c3ccc(Br)s3)nc12,1
5,Cc1ccc(CC(=O)Nc2nc3ccccc3s2)cc1,1
6,CCN(CC)c1ccc(N=Cc2ccc(N(CC)CC)cc2O)cc1,6 (active)
7,CCNC(=S)NC1CC2CCC(C1)N2Cc1ccccc1 (stereo not given),1
8,COC(=O)c1ccc(/C=C2\N=C(SC)SC2=O)cc1,1.1
9,CCS(=O)(=O)N1CCC(NC(=O)c2ccco2)CC1,1.1
10,Cc1cc(C)cc(CC(Cc2nc3ccccc3[nH]2)c2nc3ccccc3[nH]2)c1 (stereo not given),1.6
11,Cn1c(=O)c2c(nc(NCc3ccco3)n2C)n(C)c1=O,1.1
12,COc1cccc(OCCOCCNCCO)c1,1.1
13,O=S1(=O)NC2CCCCCN2c2ccc(F)cc21 (stereo not given),1.1
14,Cc1c(Cl)c(C(=O)NNC(=S)Nc2ccc(F)cc2)nn1C,2.7
15,CCc1ccc2oc(-c3ccc(OC)cc3)cc(=Nc3c(C)n(C)n(-c4ccccc4)c3=O)c2c1,0.9
16,C=CCN(CC=C)C(=O)C1CCC(C(=O)N(CC=C)CC=C)CC1 (stereo not given),1
17,CCN(CC)c1ccc(C=Nc2ccc(N(C)C)cc2)c(O)c1,2.3
18,O=C(NNC(=O)C(c1ccccc1)c1ccccc1)c1ccccn1,1.5
19,N=c1c2c(-c3ccccc3)c(-c3ccccc3)n(Cc3ccco3)c2ncn1CCCn1ccnc1,2.7
20,CC(=O)Nc1ccc(S(=O)(=O)NCc2ccccn2)cc1,1.1
21,O=C(Nc1ccccc1-c1ccccc1)NC1CC2CCCC(C1)N2Cc1ccc(F)cc1 (stereo not given),2.7
22,N#Cc1c(SCC(=O)O)nc(-c2ccccc2)c2c1CCCC2,1
23,COc1ccccc1NC(=S)NNC(=O)c1nn(C)c(C)c1Cl,1.2

row,Structure (SMILES),activation fold
1,Cn1c(NCCCO)nc2c(c1=O)C1(CCCCC1)Cc1ccccc1-2,1
2,COc1cc(NC(=O)CN2CCCCC2)c(C)cc1[N+](=O)[O-],1.1
3,CCOC(=O)N1CCC(NC(=O)CSc2cc(=O)n(CC)c3ccccc23)CC1,1.2
4,CCOC(=O)CSc1nc2c(sc3ccc([N+](=O)[O-])cc32)c(=O)n1Cc1ccco1,1.1
5,CCOc1ccc(-n2cc(-c3ccccc3)c3c(N4CCOCC4)ncnc32)cc1,1.1
6,Cn1cc(Cl)c(C(=O)NC2CCCCCC2)n1,1.2
7,O=C(OCc1cc2ccccc2[nH]c1=O)C1CCCO1 (stereo not given),1.1
8,Cc1cccc(C)c1NC(=O)C1(N(C(=O)c2ccccn2)c2ccc(O)cc2)CCCCC1,1
9,O=C(CSc1nnc(C2COc3ccccc3O2)o1)Nc1nccs1 (stereo not given),1.2
10,CN(CCO)C(=O)CCC(=O)Nc1ccc(S(N)(=O)=O)cc1,1.1
11,CCCCCCCC(=O)NNC(=O)c1ccc(F)cc1,2.1
12,Cc1cc(C)c(NC(=O)CN2CCN(C)CC2)c(C)c1,1.2
13,CCCc1cc(C(=O)NNC(=S)NCC)c2ccccc2n1,1.1
14,C/C(=N\NC(=O)c1nn(C)cc1Cl)c1ccncc1,1.2
15,COc1ccc(C(C)=O)c(Oc2nc(CN3CCOCC3)nc3scc(-c4cccs4)c23)c1,1
16,CC1CCCN(c2nc3ccccc3nc2C(C#N)C(=O)OC2CCCCC2)C1 (stereo not given),1
17,CCOC(=O)CSc1nnc(NCC(=O)OC(C)C)c(=O)[nH]1,1.2
18,CCOC(=O)c1ccc(NCc2ccc3c(c2)OCO3)cc1,1
19,Clc1ccc(OCCn2ccnc2)c(Cl)c1,1
20,CC(=O)NC(=S)Nc1ccc(NC(=O)COc2ccc(C(C)C)cc2)cc1,1
21,CC(C)CCC(C(=O)O)C(C)CC(=O)NNC(=O)c1ccco1 (stereo not given),1.1
22,O=c1cc(NCc2ccc3c(c2)OCO3)[nH]c(=O)n1-c1ccc(Cl)cc1,1.1
23,CC(C)CCN1CC(O)=C(c2nc3ccccc3[nH]2)C1=N,2

row,Structure (SMILES),activation fold
1,C=CCNC(=O)c1cc(-c2ccc(Br)cc2)on1,1.2
2,Cn1c(N/N=C2\CCCc3ccccc32)nc2c1c(=O)n(Cc1ccccc1)c(=O)n2C,2.9
3,O=[N+]([O-])c1ccccc1-c1cc(-c2ccccc2O)n[nH]1,2.1
4,CCOC(=O)C1(Cc2cccc(OC)c2)CCN(Cc2cnc(C)s2)CC1,1
5,O=C(CN1C(=O)S/C(=C\c2ccccc2)C1=O)NNC(=O)c1ccccc1O,2.2
6,CC(C)N1CCC2(CC1)C(C#N)=C(N)NC(S)=C2C#N,5.8 (active)
7,COC(=O)Nc1nnc(CCc2ccccc2)s1,0.9
8,O=C(COc1ccc(Cl)cc1)NCc1nnc(SCC(=O)NCCc2ccccc2)o1,1.1
9,COc1ccc(NC(=S)N2CCCC2c2ccc(OC)c(OC)c2)cc1 (stereo not given),0.9
10,COc1ccc2[nH]c(=O)c(CN(CCN3CCCC3)C(=O)Nc3ccccc3Cl)cc2c1,1.1
11,Cc1cc(Cl)ccc1OCC(=O)NCCOC(=O)Nc1sc(=S)n(C)c1C,1.2
12,COc1ccccc1CNC(=O)Cc1ccc(Br)cc1,1.2
13,C=CCN1C(=O)C(C)(C)Nc2ccccc21,1.1
14,COC(=O)NNC(=O)c1ccc(C(C)(C)C)cc1,1.1
15,CCSC1=C(C#N)C2(CCCC2)C(C#N)=C(N)N1,1
16,COc1cccc(/C=N/NC(=O)c2[nH]c(C)c(C(=O)N/N=C/c3cccc(OC)c3)c2C)c1,1.2
17,Cc1ccc(-c2csc(NC(=O)CSC3=NCCS3)n2)cc1,1.1
18,Cc1ccccc1NC(=O)c1ccc(S(=O)(=O)C(F)F)cc1,1.1
19,C/C(=N\NC(=O)c1ccc(Cn2cc([N+](=O)[O-])cn2)o1)c1cccc(NC(=O)C(C)C)c1,1.1
20,CC(C)C(=O)NNC(=O)c1ccccn1,1.2
21,O=c1cc(N2CCc3ccccc3C2)[nH]c(=O)n1Cc1ccc(F)cc1,1
22,COc1ccc(C2C(C(=O)OC3CCCCC3)=C(C)Nc3nnnn32)c(OC)c1OC (stereo not given),1
23,Fc1ccc(C2CC(c3ccc(F)cc3)n3ncnc3N2)cc1 (stereo not given),1.1

row,Structure (SMILES),activation fold
1,Cc1ccc(O)c(-c2cc(-c3ccccc3[N+](=O)[O-])[nH]n2)c1,2.3
2,COc1ccccc1CC(Cc1nc2ccccc2[nH]1)c1nc2ccccc2[nH]1 (stereo not given),2.8
3,CC[n+]1c(/C=C/C=C/N(C(C)=O)c2ccccc2)sc2ccccc21,0.7
4,O=C(NCCCn1ccnc1)/C(=C\c1cccnc1)NC(=O)c1ccccc1F,1
5,CC(=O)c1ccc(NC(=O)COc2ccc3c(c2)OCO3)cc1,1.1
6,O=S(=O)(Nc1ccc2c(c1)OCO2)c1ccccc1,1.1
7,CNC(=S)NNC(=O)c1ccc2c(c1)OCO2,1.6
8,Cc1nn(CC(=O)NC2C(=O)N3C(C(=O)O)=C(CSc4nnnn4C)CSC23)cc1Br (stereo not given),1.2
9,CC(C)OC(=O)C1C2C=CC3(CN(C(C)c4ccc(Br)cc4)C(=O)C13)O2 (stereo not given),1.1
10,CC(C)=CCSc1nnc([C@@H](NC(=O)OC(C)(C)C)C(C)C)o1,1.1
11,COc1cccc(-c2nnc(Nc3nc4c(F)cccc4s3)o2)c1,1.7
12,Cc1cc(NC(=O)CN2CCN(C)CC2)no1,1.1
13,Cc1cc(N2CCCCC2)nc(N)n1,1.1
14,CCOC(=O)CNC(=O)C(CO)NC(=O)OCc1ccccc1 (stereo not given),1.1
15,Cn1c(=O)c2c(ncn2CC(=O)N/N=C/c2ccco2)n(C)c1=O,1.1
16,O=C(NCCCN1CCCC1=O)c1ccc(OCc2ccccc2)cc1,1.1
17,CCCCC(=O)Nc1ccc(C(=O)OC2CCCCC2)cc1,1
18,Cc1ccc(/C=N/NC(=O)c2nn(C)cc2Cl)cc1,1.1
19,CCOC(=O)c1csc(Nc2nc3ccc(F)cc3s2)n1,1.1
20,OCCCN1c2ccccc2Nc2nnc(-c3ccccc3)cc21,1.5
21,CCNC(=S)NNC(=O)c1cc(C)nc2ccccc12,1.7
22,CN(C)CCNc1ccc(-c2nn(C)c(=O)c3ccccc23)cc1[N+](=O)[O-],1
23,C=CCNC(=S)NNC(=O)C(CCCC)CC(C)O (stereo not given),1.7
